Assay results as given in PubChem BioAssay AID1159580 (chemical genetic matrix, 2015).
In all, about 5,500 compounds went through this assay and about 2,000 (36%) were called active. Not shown: some 18% with an inconclusive outcome. Cut-off read from the data, not from the text of the source: active = normalized growth mostly below about 0.91 (no sharp cut-off); inconclusive = no clear call, values can overlap the other calls; inactive = mostly above about 0.92. The list shows a part of the results.

Assay: chemical genetic growth profiling, strain panel (AID 1159580);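 note: tested at 20 µM; growth read once vehicle control cultures reached saturation at 30 °C; 1 = growth at the plate median or of vehicle wells; lower values mean less growth of the strain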
Settings: S. cerevisiae deletion strains, growth OD
[1] = locus YAL013W, strain DEP1, active compounds read low
[2] = locus YAL040C, strain CLN3, active compounds read low
[3] = locus YER002W, strain NOP16, active compounds read low
[4] = locus YNL175C, strain NOP13, active compounds read low
[5] = locus YNL197C, strain WHI3, active compounds read low
[6] = locus YNL224C, strain SQS1, active compounds read low
[7] = locus YOR083W, strain WHI5 (second series), active compounds read low

Measured: normalized growth

CO/N=C(/C(=O)N[C@@H]1C(=O)N2C(C(=O)O)=C(CSc3nc(=O)c(O)nn3C)CSC12)c1csc(N)n1 (some centres undefined)
inactive: [1] 1 | [2] 1 | locus YCL061C, strain MRC1 (second series), active compounds read low 1 | [3] 1.01 | locus YGR078C, strain PAC10, active compounds read low 1.01 | locus YJR075W, strain HOC1, active compounds read low 1 | [4] 1.01 | [5] 1.01 | [6] 1 | [7] 1 | locus YPL055C, strain LGE1, active compounds read low 1.01

CO/N=C(\C(=O)NC1C(=O)N2C(C(=O)OC(C)OC(C)=O)=C(COC(N)=O)CSC12)c1ccco1 (centres undefined)
inactive: locus YAL021C, strain ccr4, active compounds read low 0.994 | locus YAL026C, strain drs2, active compounds read low 0.996 | locus YAL030W, strain snc1, active compounds read low 0.998 | locus YBL061C, strain skt5, active compounds read low 0.992 | locus YBR009C, strain hhf1, active compounds read low 0.994 | locus YBR023C, strain chs3, active compounds read low 0.988 | locus YBR171W, strain sec66, active compounds read low 0.983 | locus YBR231C, strain swc5, active compounds read low 1 | locus YBR279W, strain paf1, active compounds read low 0.991 | locus YCL011C, strain gbp2, active compounds read low 0.997 | locus YCL016C, strain dcc1, active compounds read low 0.985 | locus YCL061C, strain MRC1, active compounds read low 0.99 | locus YCL069W, strain vba3, active compounds read low 0.989 | locus YCR088W, strain abp1, active compounds read low 0.994 | locus YDL005C, strain med2, active compounds read low 0.985 | locus YDL040C, strain nat1, active compounds read low 0.995 | locus YDR001C, strain nth1, active compounds read low 1 | locus YDR069C, strain doa4, active compounds read low 0.994 | locus YDR137W, strain rgp1, active compounds read low 0.996 | locus YDR159W, strain sac3, active compounds read low 0.996 | locus YDR195W, strain ref2 0.985 | locus YDR297W, strain sur2, active compounds read low 1 | locus YDR334W, strain swr1, active compounds read low 1 | locus YDR335W, strain msn5, active compounds read low 0.996 | locus YDR392W, strain spt3, active compounds read low 0.993 | locus YEL003W, strain gim4, active compounds read low 0.998 | locus YEL037C, strain rad23, active compounds read low 0.997 | locus YEL061C, strain CIN8 (second series), active compounds read low 0.999 | locus YER015W, strain faa2, active compounds read low 1 | locus YER016W, strain bim1, active compounds read low 0.99 | locus YER111C, strain swi4, active compounds read low 0.986 | locus YER155C, strain BEM2 (second series), active compounds read low 0.991 | locus YFR010W, strain ubp6, active compounds read low 0.998 | locus YGL167C, strain pmr1, active compounds read low 0.989 | locus YGL173C, strain kem1, active compounds read low 0.985 | locus YGL227W, strain vid30, active compounds read low 0.981 | locus YGL240W, strain doc1, active compounds read low 1.01 | locus YGL253W, strain hxk2, active compounds read low 1 | locus YHR013C, strain ard1, active compounds read low 0.998 | locus YHR027C, strain rpn1, active compounds read low 0.994 | locus YHR030C, strain SLT2, active compounds read low 1.03 | locus YHR079C, strain IRE1, active compounds read low 1.05 | locus YHR142W, strain chs7, active compounds read low 0.99 | locus YJL092W, strain hpr5, active compounds read low 0.993 | locus YJL095W, strain BCK1 (second series), active compounds read low 0.997 | locus YJL095W, strain BCK1, active compounds read low 1.01 | locus YJL115W, strain asf1, active compounds read low 0.996 | locus YJL129C, strain trk1, active compounds read low 0.987 | locus YJL154C, strain vps35, active compounds read low 1.01 | locus YJL164C, strain tpk1, active compounds read low 0.996 | locus YJL166W, strain qcr8, active compounds read low 0.996 | locus YJL187C, strain SWE1, active compounds read low 1 | locus YJR066W, strain TOR1, active compounds read low 0.989 | locus YKL160W, strain elf1, active compounds read low 0.997 | locus YKR026C, strain gcn3, active compounds read low 0.983 | locus YKR091W, strain srl3, active compounds read low 0.998 | locus YLL001W, strain dnm1, active compounds read low 0.981 | locus YLL026W, active compounds read low 0.991 | locus YLL041C, strain sdh2, active compounds read low 0.993 | locus YLR027C, strain aat2, active compounds read low 0.992 | locus YLR113W, strain HOG1, active compounds read low 1 | locus YLR221C, strain rsa3, active compounds read low 0.995 | locus YLR258W, strain gsy2, active compounds read low 0.995 | locus YLR262C, strain YPT6 (second series), active compounds read low 0.985 | locus YLR320W, strain mms22, active compounds read low 0.986 | locus YLR342W, strain FKS1, active compounds read low 0.988 | locus YLR357W, strain rsc2, active compounds read low 1.02 | locus YLR370C, strain arc18, active compounds read low 0.987 | locus YLR384C, strain iki3, active compounds read low 1 | locus YML120C, strain ndi1, active compounds read low 0.996 | locus YMR058W, strain fet3, active compounds read low 0.996 | locus YMR125W, strain sto1, active compounds read low 0.985 | locus YMR129W, active compounds read low 0.995 | locus YMR205C, strain PFK2, active compounds read low 0.991 | locus YMR231W, strain pep5, active compounds read low 0.989 | locus YNL071W, strain lat1, active compounds read low 1 | locus YNL183C, strain NPR1, active compounds read low 0.99 | locus YNL209W, strain ssb2, active compounds read low 0.995 | locus YNL248C, strain rpa49, active compounds read low 0.987 | locus YNL322C, strain KRE1 (second series), active compounds read low 0.99 | locus YNR049C, strain mso1, active compounds read low 0.992 | locus YOR001W, strain rrp6, active compounds read low 0.999 | locus YOR070C, strain gyp1, active compounds read low 0.929 | locus YOR080W, strain dia2, active compounds read low 1 | locus YOR083W, strain WHI5, active compounds read low 0.996 | locus YOR106W, strain vam3, active compounds read low 0.988 | locus YOR231W, strain MKK1, active compounds read low 1.04 | locus YOR265W, strain rbl2, active compounds read low 0.991 | locus YOR270C, strain vph1, active compounds read low 1 | locus YOR290C, strain snf2, active compounds read low 1 | locus YPL051W, strain arl3, active compounds read low 0.999 | locus YPL078C, strain atp4, active compounds read low 0.995 | locus YPL106C, strain sse1, active compounds read low 0.981 | locus YPL240C, strain hsp82, active compounds read low 0.994 | locus YPL256C, strain CLN2, active compounds read low 1.07

CO/N=C(/C(=O)N[C@@H]1C(=O)N2C(C(=O)O)=C(COC(C)=O)CS[C@H]12)c1csc(N)n1
inactive: [1] 1.01 | [2] 1.02 | locus YDR363W, strain ESC2, active compounds read low 1.01 | [3] 0.983 | locus YGR229C, strain SMI1, active compounds read low 1 | locus YMR263W, strain SAP30, active compounds read low 0.965 | locus YNL153C, strain GIM3, active compounds read low 1.07 | [4] 1.01 | [5] 1.01 | [6] 0.99 | locus YNL322C, strain KRE1, active compounds read low 0.985 | [7] 0.978 | locus YPL241C, strain CIN2, active compounds read low 1
